Data as given in PubChem BioAssay (Tox21).
Inconclusive results are not listed. Unmarked numbers belong to inactive results. The source made the active and inactive calls. The call rests on the fitted dose curve; in most records, active means well fitted cell-killing curve with a large enough effect in the repeat runs; inconclusive means weak or mixed curves; inactive means no such curve, though single readings can be large or run the other way.
On the % scale 0 is the no-effect control and ±100 the full control effect; potency means the concentration at half of the fitted maximal effect.

Assay: qHTS assay to identify small molecule antagonists of the peroxisome proliferator-activated receptor delta (PPARd) signaling pathway - cell viability counter screen (AID 743213); further: nearly all actives have a fitted effect of over 50% in size
Details: PPARd-bla HEK293H viability, CellTiter-Glo luminescence, 17 h; series mostly up to 62 µM; viability change, negative = cytotoxic: at the top concentration
Procedure, shortened: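 Same-well viability: cells pre-incubated 5 h, dosed with compound plus 300 nM L165041, kept 17 h at 37 C, FRET substrate 2 h RT, then CellTiter-Glo 30 min RT and luminescence.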
In the case of Cc1cc(=O)[nH]o1, the “viability change, negative = cytotoxic” value is reported as -1.77% [at 80.4 µM]. With CC(C)=CCOc1c2occc2cc2ccc(=O)oc12 the “viability change, negative = cytotoxic” value was -13%. With COc1cc(Cl)c(OC)cc1Cl the “viability change, negative = cytotoxic” value was 2.41%. For CC1(C)[C@H](C=C(Cl)Cl)[C@@H]1C(=O)O[C@@H](C#N)c1cccc(Oc2ccccc2)c1, the “viability change, negative = cytotoxic” value was 5.04%. For COC(=O)C(C)N(C(=O)Cc1ccccc1)c1c(C)cccc1C (stereo not drawn), the “viability change, negative = cytotoxic” value was -16%. With CC[C@H]1C[C@H]2[C@@H]3CCC4=CC(=O)CC[C@@H]4[C@H]3CC[C@]2(C)[C@H]1O the “viability change, negative = cytotoxic” value was 6.76%. For O=C(O)C1(c2ccc3c(c2)OC[C@H](Cc2ccc(-c4ccccc4)cc2)[C@H]3O)CCCC1, the Potency was 43.6 µM (active). In the case of c1ccc(CN2CCNCC2)cc1, the “viability change, negative = cytotoxic” value is reported as -1.57% [at 226 µM]. In the case of CC(C)N(CCC(C(N)=O)(c1ccccc1)c1ccccn1)C(C)C (stereo not drawn), the “viability change, negative = cytotoxic” value is reported as -20.9%. For O=C(CBr)OCc1ccccc1, the “viability change, negative = cytotoxic” value was 2.04%. In the case of C=CCC1([C@H](C)CCC)C(=O)NC(=O)NC1=O, the “viability change, negative = cytotoxic” value is reported as 0.198% [at 80.4 µM]. In the case of CCCCC(CC)COP(=O)(Oc1ccccc1)Oc1ccccc1 (stereo not drawn), the “viability change, negative = cytotoxic” value is reported as -13.2%. With COP(=S)(OC)Oc1cc(Cl)c(I)cc1Cl the “viability change, negative = cytotoxic” value was -14.4%. For [CH3][Sn]([CH3])([Cl])[Cl], the Potency was “inactive”. For C(=NC1CCCCC1)=NC1CCCCC1, the Potency was “inactive”. With Clc1cccc2ccccc12 the “viability change, negative = cytotoxic” value was 6.02%. With CO/C=C(/C(=O)OC)c1ccccc1COc1cccc(C(F)(F)F)n1 the “viability change, negative = cytotoxic” value was -3.74%. With O=C(CBr)c1ccccc1 the “viability change, negative = cytotoxic” value was 3.87% [at 80.4 µM]. With CC1(C)CCC(Cc2ccc(Cl)cc2)C1(O)Cn1cncn1 (stereo not drawn) the “viability change, negative = cytotoxic” value was -2.04%. With O=NN1CCCCCC1 the “viability change, negative = cytotoxic” value was 2.01%. For CCC(COC(=O)c1cc(OC)c(OC)c(OC)c1)(c1ccccc1)N(C)C (stereo not drawn), the “viability change, negative = cytotoxic” value was -14.6%. With C=CC(=O)OC the “viability change, negative = cytotoxic” value was 7.18% [at 80.4 µM]. For C=CCN1CC[C@]23c4c5ccc(O)c4O[C@H]2C(=O)CC[C@@]3(O)[C@H]1C5, the “viability change, negative = cytotoxic” value was 8.55%.
